ChEMBL document CHEMBL3988442, “University of Dundee, Small-Polar-MMV Screening Library” (2021)

Each molecule was assayed against Shiga toxin 2 (Escherichia coli O157:H7) (UniProt P09385+P09386) (assay: E. coli 0.157:H7 Shiga Toxin SOP - stx2 screening assay). Conditions: 30 µM.
Format: functional
Design: scale not given: direction of the effect not stated beside the values
Molecule `COCCN1C[C@@H]2CN(Cc3cccc(F)c3)CCC[C@]2(C(=O)O)C1` has a Percent Effect of -10.4%.
With `CC(C)c1cc(N2CCC(CCC(=O)NC3CC3)CC2)n2nccc2n1` the Percent Effect was -4.79%.
`CN(C)C(=O)CN1CCC2(CCN(Cc3nccs3)CC2)C1=O` showed a Percent Effect of -16.7%.
In the case of `CC(=O)N(Cc1ncc(C)o1)C1CCN(Cc2noc(C)n2)C1` (stereo not given), the Percent Effect is reported as 4.63%.
`Cc1cccc(CN2CCc3ncnc(N4CCOCC4)c3CC2)n1` was tested, and the Percent Effect was -8.89%.
With `CC(C)n1ncc2c1NC(=O)CSC2C(C)(C)C` (stereo not given) the Percent Effect was -13.8%.
`CC(NC(=O)NCC1(c2ccccc2)CCC1)c1nncn1C` (stereo not given) was tested, and the Percent Effect was 14.9%.
`Cc1cnn(C2CCCN(C(=O)CCCOc3cccc(F)c3)C2)c1` (stereo not given) gave a Percent Effect of 11.8%.
In the case of `COCc1ccccc1C(=O)NCCCN1CCCC1C(=O)N(C)C` (stereo not given), the Percent Effect is reported as -26.7%.
With `CCCn1nc2c(cc1=O)CN(CCCN1CCCC1=O)CC2` the Percent Effect was 12.4%.
In the case of `CCN1CCN(C(=O)c2cc(C(=O)OC)nn2-c2ccccc2)CC1`, the Percent Effect is reported as 26.1%.
`CC(C)(C)c1ncc(C(=O)NCCS(N)(=O)=O)s1` was tested, and the Percent Effect was 28.8%.
In the case of `CN1CCN(C[C@@H]2CN(C(=O)c3ccccc3C#N)C[C@@H]2CO)CC1`, the Percent Effect is reported as -8.04%.
Molecule `Cn1nccc1C(=O)N1CCOC(Cc2cccnc2)C1` (stereo not given) has a Percent Effect of -23.7%.
With `O=C(NCc1cnc2n1CCN(c1ncc(F)cn1)CC2)C1CCC1` the Percent Effect was 3.59%.
`CC(C)Cc1noc(CN2CCN(CCO)CC2)n1` showed a Percent Effect of 25.7%.
`COCc1noc(C2(c3ccc(OC)cc3)CCOCC2)n1` gave a Percent Effect of 1.38%.
`Cc1cc(C)n(C2CN(CC(O)c3ccc4c(c3)OCO4)C2)n1` (stereo not given) was tested, and the Percent Effect was 7.61%.
With `O=C(NCc1cc(=O)n2c(n1)CN(CC1CCOC1)CCC2)C1CC1` (stereo not given) the Percent Effect was -24.3%.
With `Cc1nccc(CNC(=O)NCCOc2ccc(F)c(F)c2)n1` the Percent Effect was -21%.
